Only some compounds are listed: those with a hit (about 2.4% of all), similar ones and a draw of the others.
Mcl-1 Bim block = disrupts Bim peptide binding to human Mcl-1 | Q07820 | Bead-based flow cytometry, Bim peptide-Mcl-1 binding | inhibition, % at 10 µM | 190,000 compounds, 0.1% hits | AID 1009; in the data active means inhibition above about 40%
Target sequence (Q07820 whole entry, looked up): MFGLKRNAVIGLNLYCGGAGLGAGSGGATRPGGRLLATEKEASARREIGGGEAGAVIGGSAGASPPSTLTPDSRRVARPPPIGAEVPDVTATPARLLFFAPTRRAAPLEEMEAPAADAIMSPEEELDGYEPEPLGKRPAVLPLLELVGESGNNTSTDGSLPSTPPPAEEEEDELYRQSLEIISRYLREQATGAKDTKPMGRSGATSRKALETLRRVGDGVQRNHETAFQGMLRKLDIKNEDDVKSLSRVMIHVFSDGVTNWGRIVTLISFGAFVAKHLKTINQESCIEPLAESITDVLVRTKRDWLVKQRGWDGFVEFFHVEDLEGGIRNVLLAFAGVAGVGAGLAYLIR
Mcl1 Noxa PPI = Mcl-1/Noxa interaction inhibition. AID 1022. inhibition, % at 21.7 µM. 220,000 compounds, 1.5% hits. Q07820. TR-FRET Mcl-1/Noxa peptide binding, 2 h;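 active means compounds that cut the protein-peptide binding signal by more than 50% relative to plate controls in a single-dose test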;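 further: His-tagged Mcl-1 with rhodamine Noxa BH3 peptide and terbium anti-His antibody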
L929 necroptosis = L929 zVAD cell death inhibition; L929 zVAD necroptosis rescue, ATP luminescence, 24 h; with zVAD 60 µM; 220,000 compounds, 0.38% hits; viability rescue, % at 10 µM;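 active means activation, scaled between plate controls, above about 75%, limit read from the data; inactive means activation under that limit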
MCL1 BIM primary = disrupts human MCL1 binding to BIM-BH3 peptide; GST-MCL1 / FITC-Bim-BH3 fluorescence polarization; inhibition, % at 10.9 µM; 320,000 compounds, 0.68% hits; AID 2057;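 active means inhibition above the mean inhibition of all tested compounds plus 3 SD, set per campaign, cut at about 40% in these data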;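 further: higher means more loss of mP so more displacement of Bim peptide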
Mcl1-Bid inh = Mcl-1/Bid interaction inhibition; inhibition, % at 21.7 µM; TR-FRET Mcl-1/Bid-Dy647 peptide binding, 1536-well; AID 1021; Q07820; 220,000 compounds, 0.97% hits;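 active means compounds that cut the binding signal by more than half at the single screening dose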;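 further: His-tagged Mcl-1 with europium anti-His antibody binding Bid BH3 peptide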
TNF necrop inh = TNF-alpha cell death inhibition in Jurkat FADD-/- cells; activation (protection from cell death), % at 10 µM; Jurkat FADD-/- TNF necroptosis rescue, ATP luminescence, 24 h; 0 = TNF only, 100 = no-TNF cells; 220,000 compounds, 0.068% hits;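 active means activation, meaning protection from cell death, of at least 50% relative to plate controls; inactive means activation below 50%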;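 further: necroptosis triggered by 40 ng/mL TNF-alpha added together with compound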
Hits are given with their value; n = inactive; x = not tested or not shown.

SMILES	Mcl-1 Bim block	Mcl1 Noxa PPI	L929 necroptosis	MCL1 BIM primary	Mcl1-Bid inh	TNF necrop inh
COc1ccc(N2C(=O)NC(=O)/C(=C/c3ccc([N+](=O)[O-])s3)C2=O)cc1	x	51.4	n	n	n	n
CSc1ccc(C(=O)C2CCCN(CCCn3cccn3)C2)cc1 (centres undefined)	n	n	n	n	65	n
COc1ccc(N2C(=O)/C(=C/c3cccs3)C(=O)NC2=S)cc1	x	61.7	n	n	n	n
COC(=O)C1=Nc2ccccc2/C1=C\c1c(O)n(-c2ccc(OC)cc2)c(=O)[nH]c1=O	n	53	n	n	n	n
Cc1ccc(/C=C2\C(=O)NC(=S)N(c3ccc(F)cc3)C2=O)s1	n	n	n	n	n	n
C=CP(=O)(O)c1ccccc1	n	n	n	n	55	n
Cc1ccc(/C=C2\C(=O)NC(=S)N(c3ccccc3F)C2=O)s1	n	92.6	n	n	n	n
O=c1[nH]c(=S)[nH]c(O)c1N=Nc1ccc(SC(F)F)cc1	x	n	n	n	n	n
O=C(/C=C/c1ccc2c(c1)OCO2)c1c(O)n(CCc2ccccc2)c(=O)[nH]c1=O	x	n	n	n	n	n
Nc1c(C(=O)NCc2ccco2)c2nc3ccccc3nc2n1Cc1ccc(F)cc1	n	65.5	n	n	52.6	n
c1ccc2c3c(ccc2c1)OCC1CONC31 (centres undefined)	n	n	n	n	n	n
CCOC(=O)c1c(-n2c(C)cc(C=C3C(=O)NC(=S)NC3=O)c2C)sc2c1CCCC2	n	80	n	n	n	n
Cc1ccc(N2C(=O)NC(=O)/C(=C\c3ccc(N4CCOCC4)cc3)C2=O)cc1	n	n	n	n	n	n
COc1ccc(/C=C2/C(=O)NC(=S)N(C3CC3)C2=O)cc1CN1C(=O)c2ccccc2C1=O	n	95	n	n	n	n
Nc1c(C(=O)NCc2ccco2)c2nc3ccccc3nc2n1Cc1ccccc1	n	n	x	n	n	n
C=C1C(=O)O[C@@H]2C[C@@H](C)[C@@H]3C=CC(=O)[C@@]3(C)[C@@H](O)[C@H]12	x	n	94	n	n	53
Cc1cc(O)c(CN2CC=C(c3ccccc3)CC2)cc1C(C)C	x	x	x	n	x	x
Cc1ccc(NC(=O)c2cc(-c3ccccc3)n(CCCN3CCOCC3)c2C)cc1	x	n	n	n	n	n
COc1ccc(OC)c(-n2c(O)c(/C=C3\C(C)=Nc4ccccc43)c(=O)[nH]c2=O)c1	x	n	n	n	n	n
CCN(CC)c1ccc(/C=C/[N+](=O)[O-])cc1	n	n	n	n	n	n
C=CCn1c(O)c(C(CC)=NCc2ccco2)c(=O)[nH]c1=O	x	n	n	n	n	n
O=C1C=Cc2ccccc2C1=O	n	72.7	n	n	n	n
CC(C)[C@@]1(NC(=O)[C@@H]2C=C3c4cccc5[nH]cc(c45)C[C@H]3N(C)C2)O[C@@]2(O)[C@@H]3CCCN3C(=O)[C@H](Cc3ccccc3)N2C1=O	n	n	n	x	n	n
Cc1ccc2c(c1)C1CN(C)CCC1N2C(=S)Nc1cccnc1 (centres undefined)	n	n	n	n	n	n
O=c1[nH]c(=O)n(Cc2ccco2)c(O)c1C=NCCN1CCNCC1	x	n	n	n	n	n
SMILES	Mcl-1 Bim block	Mcl1 Noxa PPI	L929 necroptosis	MCL1 BIM primary	Mcl1-Bid inh	TNF necrop inh
CC/C(=N\NC(=O)c1ccccc1)c1c(O)n(C2CCCCC2)c(=O)[nH]c1=O	x	x	x	n	x	x
CC(=O)Nc1cc(C(=O)N2CCC3(CC2)OCCO3)ccc1Sc1ccc(F)cc1	n	n	n	n	n	n
Cc1ccc(N2C(=O)NC(=O)/C(=C\c3ccc([N+](=O)[O-])o3)C2=O)cc1	n	69.7	n	n	n	n
c1ccc(-c2ccc(-c3n(-c4ccccn4)c4ccccc4[n+]3-c3ccccn3)cc2)cc1	n	87	n	x	n	n
COc1cccc(N2C(=O)NC(=O)/C(=C/c3ccc([N+](=O)[O-])s3)C2=O)c1	x	61.4	n	n	n	n
CC(C)C[C@H]1C(=O)N2CCCC2[C@]2(O)O[C@](NC(=O)[C@@H]3C=C4c5cccc6[nH]cc(c56)CC4N(C)C3)(C(C)C)C(=O)N12 (some centres undefined)	n	n	n	194.2	n	n
